Measured values published in PubChem BioAssay (Tox21).
Unmarked numbers belong to inactive results. Activity calls are given as the source filed them. Calls come from the whole dose curve; as a rule, active = well fitted curve in the direction sought with a large enough effect in the repeat runs; inconclusive = weak or mixed curves; inactive = flat fitted curve, though single readings scatter.

test: qHTS assay to test for compound auto fluorescence at 460 nm (blue) in HEK293 cells (AID 720678); settings: blue autofluorescence 405/460 nm; series mostly up to 91.3 µM; fluorescence, % of triamterene: at the top concentration
Outline: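 HEK293, 2,000 cells/well, 10% dialyzed FBS; attach 4-5 hr 37C; pin compound or DMSO; o/n 37C/5% CO2; fluorescence 405/460 nm; triamterene-equivalent units.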
% is set by controls: 0 for no effect and ±100 for the full control effect.

| SMILES | fluorescence, % of triamterene | outcome |
| --- | --- | --- |
| CS/C(C)=N/OC(=O)N(C)SN(C)C(=O)O/N=C(\C)SC | 0.15% | – |
| CCOP(=S)(OCC)SCn1nnc2ccccc2c1=O | 0.114% | – |
| COP(=S)(Oc1cc(Cl)c(Br)cc1Cl)c1ccccc1 (stereo not given) | -0.137% | – |
| CC(C)(C)c1cc([N+](=O)[O-])cc([N+](=O)[O-])c1O | -0.846% | – |
| CCCCC(O)(Cn1cncn1)c1ccc(Cl)cc1Cl (stereo not given) | -0.161% | – |
| Clc1cccc2ccccc12 | -0.0298% | – |
| Cl/C=C\C[N+]12CN3CN(CN(C3)C1)C2 | 5.23% | – |
| Clc1cc(C(Cl)(Cl)Cl)cnc1Cl | -0.215% | – |
| O=C1C(=O)c2cccc3cccc1c23 | 0.102% | – |
| CC1(C)CCC(Cc2ccc(Cl)cc2)C1(O)Cn1cncn1 (stereo not given) | 0.0694% | – |
| CO/N=C(/C(=O)OC)c1ccccc1COc1ccccc1C | -0.0773% | – |
| O=C(NC(=O)c1c(F)cccc1F)Nc1ccc(OC(F)(F)C(F)OC(F)(F)F)c(Cl)c1 (stereo not given) | -0.266% [at 46 µM] | – |
| O=C1c2ccccc2C(=O)C1C(=O)C(c1ccccc1)c1ccccc1 | 0.147% [at 46 µM] | – |
| O=C1CN=C(c2ccccc2)c2cc(Cl)ccc2N1CC1CC1 | – | inactive |
| BrCC(Br)C1CCC(Br)C(Br)C1 (stereo not given) | 0.0045% | – |
| CC(C)O.CC(C)O.OCCN(CCO)CCO.OCCN(CCO)CCO.[Ti] | 0.0452% | – |
| Cc1c(F)c(F)c(COC(=O)C2C(/C=C(\Cl)C(F)(F)F)C2(C)C)c(F)c1F (stereo not given) | -0.038% | – |
| CCOP(=S)(Oc1ccc([N+](=O)[O-])cc1)c1ccccc1 (stereo not given) | 0.0435% | – |
| O=[N+]([O-])C(Br)(CO)CO | – | inactive |
| O=C(O)C(F)(F)C(F)(F)C(F)(F)C(F)(F)C(F)(F)C(F)(F)C(F)(F)C(F)(F)C(F)(F)F | 0.183% | – |
